NTR1 agonist – agonists of human neurotensin receptor NTR1; NTR1-U2OS beta-arrestin-GFP spot imaging, agonist mode; activation, % at 20 µM; hit rate 0.17% among 330,000; AID 493036;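 active means activation at or above 40% of the spot to cytoplasm intensity ratio, with at least 20 cells analyzed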
Target sequence (P30989 whole entry, looked up): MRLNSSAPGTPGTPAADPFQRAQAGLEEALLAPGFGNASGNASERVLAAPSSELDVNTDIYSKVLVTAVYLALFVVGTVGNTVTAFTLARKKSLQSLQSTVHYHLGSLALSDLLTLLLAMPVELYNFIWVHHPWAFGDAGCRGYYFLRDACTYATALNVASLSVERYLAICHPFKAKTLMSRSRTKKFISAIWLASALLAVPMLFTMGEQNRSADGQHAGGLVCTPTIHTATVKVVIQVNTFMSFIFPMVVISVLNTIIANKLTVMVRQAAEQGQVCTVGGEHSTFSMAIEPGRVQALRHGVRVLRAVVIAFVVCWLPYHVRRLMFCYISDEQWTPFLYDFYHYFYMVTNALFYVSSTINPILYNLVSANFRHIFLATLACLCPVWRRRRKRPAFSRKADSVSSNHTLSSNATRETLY
Platelet DG rel – platelet dense granule release activity; inhibition, %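 (compounds screened at 7.5 µM in platelet-rich plasma)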; AID 1663; hit rate 0.22% among 300,000; human platelet-rich plasma, SFLLRN dense granule ATP release, luminescence;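 active means mean replicate score, as percent of positive control, at or above 50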
GRK2 aptamer HTS – inhibitors of human GRK2 displacing RNA aptamer | inhibition of aptamer binding, % at 10 µM | AID 488847 | P25098 | bead flow cytometry, FAM-aptamer displacement from GRK2 | hit rate 0.59% among 330,000;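 active means inhibition of aptamer binding above 40%, roughly 3 SD of noise, on plates passing a quality check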;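 further: median bead fluorescence of bound FAM aptamer so fluorescent compounds give negative values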
beta cell repl – MIN6 beta-cell proliferation induction | MIN6 cells proliferation, ATPlite luminescence, 48 h; cells starved in 0.2% serum; 100% = growth in 10% serum | proliferation, % at 10 µM | hit rate 0.29% among 330,000;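 active means compounds whose signal lies at least 3.5 SD above the mean of all wells on their plate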
GRK2 CP1 – human GRK2 inhibition confirmation, cherry pick 1. shares compounds with GRK2 aptamer HTS. bead-bound GRK2, FAM-aptamer displacement, flow cytometry. aptamer displacement, % at 10 µM. hit rate 4% among 2,000. AID 504451;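 active means aptamer displacement above 40%, near three times the noise of non-fluorescent compounds, on plates passing quality checks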;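 further: negative values mostly reflect intrinsic compound fluorescence rather than true enhancement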
Aptamer quench SP – aptamer fluorescence quenching in GRK2 counter-screen. shares compounds with GRK2 aptamer HTS. Carboxyfluorescein RNA aptamer on beads, flow cytometry quenching; hits give low values. fluorescence response (% of DMSO), % at 10 µM. 2,000 tested, under 10 active. AID 504580;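 active means compounds that quench the bead-bound fluorescent RNA probe, cutting fluorescence to under half of the solvent control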;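 further: counterscreen run without GRK2 so only probe quenching by compound is measured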
GRK2 CP2 – human GRK2 inhibition confirmation, cherry pick 2; shares compounds with GRK2 aptamer HTS; bead-bound GRK2, FAM-aptamer displacement, flow cytometry; inhibition of aptamer binding, % at 10 µM; 360 tested, under 10 active; AID 504782;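 active means inhibition of aptamer binding above 40%, about triple the noise seen with nonglowing compounds, on plates passing quality control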;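 further: negative values mostly come from compounds that fluoresce themselves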
FAM quench SP – counter-screen for GRK2 binding hits: quenchers of fluorescent RNA aptamer | 360 tested, under 10 active | carboxyfluorescein RNA aptamer beads, flow cytometry quenching; hits give low values | shares compounds with GRK2 aptamer HTS | fluorescence response vs DMSO, % at 10 µM | AID 588494;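 active means response vs DMSO under 50%, meaning signal dropped by over half, treated as fluorescence quencher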;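 further: labelled aptamer on streptavidin beads without GRK2 as a quench counter-screen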
Large screens that a line does not name were inactive (follow-up assays come after a bar, where shown). Hits are enriched below; roughly 1.2% of the tested compounds scored in any of these assays.

Cc1ccc(S(=O)(=O)C2(C(=O)NC3CCCC3)CC2)cc1	none | GRK2 CP2 inactive | FAM quench SP inactive
COc1ccc(CNC(=O)C2CC=CCC2C(=O)O)cc1OC (configuration not stated)	none | GRK2 CP2 inactive | FAM quench SP inactive
O=C(NCCC1=CCCCC1)C1CCN(S(=O)(=O)N2CCCC2)CC1	none
CS(=O)(=O)c1ccc(NC(=O)c2cccc(S(=O)(=O)N3CCN(Cc4ccccc4)CC3)c2)cc1	none
O=[N+]([O-])c1ccccc1/C=N/Nc1nc(N2CCCC2)nc(N2CCCC2)n1	GRK2 aptamer HTS 59 | GRK2 CP1 inactive | Aptamer quench SP inactive
COc1ccc([C@H]2CC(=O)C=C(c3cc(C=O)ccc3OC)C2)cc1	none (no result: Platelet DG rel)
O=C(Nc1cccc([N+](=O)[O-])c1)c1ccc2snnc2c1	none
Cc1ccc(S(=O)(=O)C2(C(=O)Nc3ccc4c(c3)OCO4)CC2)cc1	none | GRK2 CP2 inactive | FAM quench SP inactive
NC(=O)N/N=C/c1ccccc1OCc1cccc2ccccc12	none
O=C(NCc1ccccn1)C1COc2ccccc2O1 (configuration not stated)	GRK2 aptamer HTS 90.0 | GRK2 CP1 inactive | Aptamer quench SP inactive
Cc1oc(-c2ccccc2Cl)nc1CS(=O)(=O)CC(=O)NCCc1ccccc1	none
COC(=O)c1cc2nc(-c3ccc(C)cc3)cc(C(F)(F)F)n2n1	none
c1ccc2c(c1)CSc1ccccc1N2	GRK2 aptamer HTS 97 | GRK2 CP1 inactive | Aptamer quench SP inactive
Nc1ccn(CC(=O)NCc2ccccn2)c(=O)n1	GRK2 aptamer HTS 77 (no result: Platelet DG rel) | GRK2 CP1 inactive | Aptamer quench SP inactive
Cn1c(SCC(=O)Nc2ccc(NC(=O)c3ccccc3)cc2)nnc1-c1ccncc1	GRK2 aptamer HTS 62 | GRK2 CP1 inactive | Aptamer quench SP inactive
Cc1ccc(-c2cc(C(=O)OCC(=O)NC3CC3)c3ccccc3n2)cc1	none (no result: Platelet DG rel)
O=C1NCCCC1C(=O)Nc1ccccc1C(F)(F)F (configuration not stated)	none
CCc1nc(Cl)c(C#N)c2c1CCCC2	none
O=C1C=C(Nc2ccc(Cl)cc2)CC(c2ccc(Cl)cc2)C1 (configuration not stated)	none
CC(OC(=O)c1ccc(S(=O)(=O)N2CCCCC2)cc1)C(=O)NC1CCCCC1C (configuration not stated)	none
CC(=O)Nc1ccccc1NC(=O)c1cccc2ccccc12	none
C#CCOCCOCCOCCNc1nc(N2CCN(C(=O)CCCCCCCCCCNC(=O)[C@@H]([C@H](C)O)n3cc(C)nn3)CC2)nc(N2CCN(C(=O)CCCCCCCCCCNC(=O)[C@@H]([C@H](C)O)n3cc(C)nn3)CC2)n1	GRK2 aptamer HTS 52.0 (no result: Platelet DG rel) | GRK2 CP1 inactive | Aptamer quench SP inactive
C=CCNC(=O)c1ccccc1NS(=O)(=O)c1ccc(OC)c(C(=O)N2CCOCC2)c1	none
O=C(NCc1cccs1)C1(S(=O)(=O)c2ccccc2)CC=CC1	none | GRK2 CP2 inactive | FAM quench SP inactive
COc1ccc(NC(=O)c2ccc(-c3ccc(-c4noc(C)n4)cc3C)cc2)cc1N1CCN(C)CC1	none (no result: Platelet DG rel) | GRK2 CP1 inactive | Aptamer quench SP inactive
O=[N+]([O-])c1cc(C(F)(F)F)ccc1Sc1ccc2ccccc2n1	none | GRK2 CP1 inactive | Aptamer quench SP inactive
O=C(Nc1ccc2c(c1)COC2=O)c1ccc(Cl)c(Cl)c1	none
COc1ccccc1CNC(=O)C(C)n1nc(C)n2c(cc3occc32)c1=O (configuration not stated)	none
COc1ccc(C)cc1-n1c(SCC(=O)NC2CC2)nc2ccccc2c1=O	none (no result: Platelet DG rel)
COc1cccc(CN2CCNC(=O)C2CC(=O)NCC(C)(C)N2CCOCC2)c1OC (configuration not stated)	none
COC(=O)c1cc(-c2ccc(Br)cc2)n[nH]1	GRK2 aptamer HTS 54 | GRK2 CP1 inactive | Aptamer quench SP inactive
COc1ccc(N2CCN(c3ccc(Cl)nn3)CC2)cc1	none
CCC1CC(C(=O)Nc2ccccc2)C(=O)O1 (configuration not stated)	GRK2 aptamer HTS 69 | GRK2 CP1 inactive | Aptamer quench SP inactive
CC(C)(C)c1ccc(C(=O)N2CCC(C(=O)NCCC3=CCCCC3)CC2)cc1	GRK2 aptamer HTS 74 | GRK2 CP1 inactive | Aptamer quench SP inactive
CC(c1nnc(SCC(=O)Nc2cccnc2Cl)n1Cc1ccccc1)N(C)C (configuration not stated)	GRK2 aptamer HTS 99 | GRK2 CP1 inactive | Aptamer quench SP inactive
CCOC(=O)c1c(C)n(CCNC(C)=O)c2ccc(O)cc12	none
CC1CCCCC1NC(=O)c1ccc(-n2cncn2)cc1 (configuration not stated)	none (no result: Platelet DG rel)
CN(CC(=O)Nc1ccc(N2CCOCC2)cc1)CC(=O)Nc1ccccc1C#N	none | GRK2 CP1 inactive | Aptamer quench SP inactive
COc1ccc(S(=O)(=O)N2CCCOC2CNC(=O)C(=O)NCCCN2CCOCC2)cc1 (configuration not stated)	none
Cc1ccc(NC(=O)CN(C)CC(=O)Nc2ccc(N3CCOCC3)cc2)c(C)c1	none | GRK2 CP1 inactive | Aptamer quench SP inactive
Cc1ccc(C(=O)N=c2sccn2C)o1	none
Cc1ccc(OCCSc2cc(C)nc(N)n2)cc1	GRK2 aptamer HTS 84.0 | GRK2 CP1 inactive | Aptamer quench SP inactive
COc1ccccc1NC(=O)CCS(=O)(=O)c1cc2c(cc1Cl)NC(=O)CO2	none
O=P(O)(c1ccccc1)c1ccccc1O	none
CN1CCOC(=O)/C1=N/Nc1cc(Cl)ccc1Cl	GRK2 aptamer HTS 57.0 | GRK2 CP1 inactive | Aptamer quench SP inactive
CCOc1ccc(CCNC(=O)CCS(=O)(=O)c2ccc(C)cc2)cc1OCC	none
CC1CCC(NC(=O)Cn2cnc3sccc3c2=O)CC1 (configuration not stated)	none (no result: Platelet DG rel)
O=C(c1ccc2nc(-c3ccco3)c(-c3ccco3)nc2c1)N1CCN(c2ncccn2)CC1	GRK2 aptamer HTS 45.0 | GRK2 CP1 inactive | Aptamer quench SP inactive
CC(C)(C)CC(=O)NC(=S)NCCc1ccccc1	GRK2 aptamer HTS 80 | GRK2 CP1 inactive | Aptamer quench SP inactive
CC(C)CCNC(=O)C1CC(=O)N(CCc2ccccc2)C1 (configuration not stated)	none
CCNC(=O)c1ccccc1NC(=O)C1CC(=O)N(C(C)C)C1 (configuration not stated)	none
Nc1nc(Sc2ccc(C(F)(F)F)cc2[N+](=O)[O-])n[nH]1	none

High-throughput results from PubChem.
